Experiment in all cases: NCI-60 one-dose screen, 48 h (100 = growth as untreated, 0 = no growth, -100 = all killed)
The test system of test [1] is T-47D breast. The conditions noted are these: 10 µM.
In test [2] the test system is BT-549 breast. The note with it: 10 µM unless noted.
For test [3], the system named is MDA-MB-435 melanoma. The conditions noted are these: 10 µM unless noted.
Test [4] relates to SW-620 colon. The note with it: 10 µM unless noted.
Test [5] relates to MCF7 breast. The conditions noted are these: 10 µM unless noted.
Test [6] deals with HCT-116 colon. The note with it: 10 µM unless noted.
For test [7], the system named is HCC-2998 colon. The note with it: 10 µM unless noted.
Test [8] relates to KM12 colon. The conditions noted are these: 10 µM unless noted.

About 83,000 compounds went through this panel and 20% of them were active in at least one assay; those are over-represented in the sample as a whole.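 Single-concentration screen, 48 h exposure, 96-well plates. Endpoint: percent growth. Below 10 = active.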 A number with no mark means an inactive call. Active and inactive are the calls of the source.

As to `CCOc1ccc(-c2cnnn2-c2nonc2-n2cccc2)cc1`, the growth in test [1] is 49%; in test [2], 41.1%; in test [3], -31.2% (active); in test [4], 21.7%; in test [5], 21.9%; in test [6], 6.67% (active). In addition, the growth in test [7] is 0.666% (active); in test [8] it was 8.62% (active).

As to `O=C(C[Si](CC(=O)c1cccc(C(F)(F)F)c1)CC(=O)c1cccc(C(F)(F)F)c1)c1cccc(C(F)(F)F)c1`, the growth in test [1] is 98.7%; in test [2] it was 87.2%; in test [3], 26%; in test [4] it was 35%; in test [5], 86.3%; in test [6], 23.5%. Besides, the growth in test [7] was 83.6%.

Turning to `O=C1CC(c2ccsc2)c2snc(-c3ccc(Cl)cc3)c2N1` (configuration not stated), the growth in test [1] was 30.6%; in test [2], 32.8%; in test [3] it was -20.9% (active); in test [4], 33.4%; in test [5], 7.59% (active); in test [6], 21.5%. Moreover, the growth is 58.5% in test [7] and 27.6% in test [8].

`Brc1ccc(SCN(CSc2ccc(Br)cc2)Cc2ccccc2)cc1`: the growth in test [1] is 84.7%; in test [2], -15.2% (active); in test [3], 75.8%; in test [4] it was 102%; in test [5], 66.2%; in test [6], 57.8%. Besides, the growth is 113% in test [7] and 43.2% in test [8].

`COC(=O)[C@H]1CCCN1C(=O)[C@H]1CCCN1C(=O)[C@@H](Cc1c[nH]c2ccccc12)NC(=S)Nc1cc(C(F)(F)F)cc(C(F)(F)F)c1`: the growth was 50.2% in test [1]; 91.9% in test [2]; 31.6% in test [3]; 64.2% in test [4]; 26.1% in test [5]; 39.5% in test [6]. Further, the growth was 31.8% in test [7] and 37.2% in test [8].

`CC1(C)N=C(N)N=C(N)N1c1cccc(OCCOc2cccc([N+](=O)[O-])c2)c1`: the growth in test [1] is 83.1%; in test [2], 37.8%; in test [3], 17.8%; in test [4], 48.6%; in test [5], 29%; in test [6] it was 10.9%. In addition, the growth was 47.6% in test [7] and 22.2% in test [8].

For the compound `COc1cc(/C=C2\C(=O)N(c3c(Cl)cccc3Cl)c3ccccc32)cc(OC)c1O`, the growth in test [1] was 51.8%; in test [2], 33.4%; in test [3], 35.2%; in test [4], 31.4%; in test [5] it was 25.3%; in test [6], 15.7%. For the same compound, the results for the growth in test [7] and in test [8] were 44.6% and 28.4%, respectively.

On to `O=C1/C(=C/c2ccc(Oc3ccccc3)cc2)N=C(c2ccccc2)N1CCc1cccs1`, for which the growth in test [1] was 83.9%; in test [2], 74.9%; in test [3] it was 89.7%; in test [4], 80.1%; in test [5], 81.8%; in test [6] it was 57.1%. The figures for the growth in test [7] and in test [8] were 96.6% and 97.6%, respectively.

Turning to `COc1ccc(S(=O)(=O)ON=C2C=C(C)C(=O)C(C)=C2)cc1`, the growth in test [1] is 40.3%; in test [2], 97.7%; in test [3], 18.1%; in test [4] it was 60.7%; in test [5], 64%; in test [6] it was 44.9%. Moreover, the values for the growth in test [7] and in test [8] were 112% and 97.6%, respectively.

As to `COC(=O)[C@@H]1CCCN1C(=O)[C@@H]1CCCN1C(=O)[C@@H](Cc1c[nH]c2ccccc12)NC(=S)Nc1cc(C(F)(F)F)cc(C(F)(F)F)c1`, the growth in test [1] was 32.8%; in test [2] it was 82.4%; in test [3] it was 5.44% (active); in test [4], 50.3%; in test [5] it was 25.9%; in test [6] it was 34%. Moreover, the growth is 35.4% in test [7] and 66.2% in test [8].

As for `O=C(NCc1cccnc1)c1ccc([N+](=O)[O-])o1`, the growth is 57% in test [1]; 4.28% (active) in test [2]; -19.9% (active) in test [3]; -65.3% (active) in test [4]; 13.9% in test [5]; -4.08% (active) in test [6]. In addition, the growth is -97.6% (active) in test [7] and 0.0106% (active) in test [8].

With `Clc1ccc(C2=Nc3cccc4cccc(c34)N2)cc1Cl`, the growth in test [1] was 42.2%; in test [2] it was 74.2%; in test [3], 114%; in test [4], 99%; in test [5], 50.2%; in test [6], 93%. In addition, the growth in test [7] was 104%; in test [8] it was 99.9%.

In the case of `Cc1nn(-c2ccccc2)c2nc3nc4c(c(N)c3c(-c3ccc(Cl)cc3)c12)CCC4`, the growth was 102% in test [1]; 114% in test [2]; 95.1% in test [3]; 50.8% in test [4]; 87.5% in test [5]; 58.2% in test [6]. The growth in test [7] was 109%; in test [8] it was 96.6%.

Regarding `O=C(N/N=C(\CS(=O)(=O)c1ccccc1)c1cc2cc(Br)ccc2oc1=O)c1ccccc1`, the growth in test [1] is 94.1%; in test [2], 102%; in test [3], 100%; in test [4], 102%; in test [5], 98.2%; in test [6], 104%. The values for the growth in test [7] and in test [8] were 103% and 105%, respectively.

With `CC1=C(C/C=C(\C)CCC[C@H](C)CCC[C@H](C)CCCC(C)C)C(=O)c2ccccc2C1=O`, the growth in test [1] was 110%; in test [2] it was 96.7%; in test [3], 108%; in test [4], 104%; in test [5], 108%; in test [6], 98.8%. Further, the growth is 108% in test [7] and 105% in test [8].

`COc1ccc(C2SC(C)C(=O)N2CCc2cccs2)cc1OC` (configuration not stated): the growth is 52.9% in test [1]; 76% in test [2]; 98.3% in test [3]; 102% in test [4]; 86.3% in test [5]; 78.4% in test [6]. Further, the results for the growth in test [7] and in test [8] were 84% and 96.3%, respectively.

`COc1cc(C(F)(F)F)ccc1-c1cc(-c2ccc(F)cc2)n[nH]1`: the growth in test [1] was 62.7%; in test [2] it was 106%; in test [3], 96%; in test [4] it was 98.3%; in test [5] it was 50.4%; in test [6], 82.2%. In addition, the growth in test [7] was 108%; in test [8] it was 88.1%.

As for `CC(C)(C)[Si](C)(C)OC1[C@@H](COC(N)=O)O[C@@H](n2cnc3c(N)ncnc32)[C@H]1O[Si](C)(C)C(C)(C)C` (some centres not stated), the growth in test [1] is 84.4%; in test [2], 106%; in test [3] it was 74.6%; in test [4], 100%; in test [5], 78.6%; in test [6], 90.1%. For the same compound, the results for the growth in test [7] and in test [8] were 107% and 76%, respectively.

In the case of `O=c1nc(NO)[nH]c(=O)n1Cc1ccccc1`, the growth in test [1] is 92.8%; in test [2] it was 103%; in test [3] it was 101%; in test [4], 108%; in test [5] it was 98.9%; in test [6], 105%. Besides, the growth was 106% in test [7] and 105% in test [8].

On to `Clc1ccccc1Nc1ccc2nnc(-c3ccncc3)n2n1`, for which the growth in test [1] is 100%; in test [2], 101%; in test [3], 98%; in test [4], 114%; in test [5] it was 95.9%; in test [6], 101%. The growth was 118% in test [7] and 101% in test [8].

Take `COC(=O)c1c2c(c(C)[n+]([O-])c1C)C(=O)C=C(NCc1ccc(F)cc1)C2=O`: the growth in test [1] was -41.1% (active); in test [2], -91.3% (active); in test [3], -93.1% (active); in test [4] it was -9.71% (active); in test [5], -60.6% (active); in test [6], 0.358% (active). Also, the results for the growth in test [7] and in test [8] were -40.2% (active) and 1.23% (active), respectively.

In the case of `COc1ccc(Nc2nc(NCCNc3ccnc4cc(Cl)ccc34)nc(N3CCOCC3)n2)cc1`, the growth in test [1] is 110%; in test [2] it was 83.7%; in test [3], 11.1%; in test [4], 27.2%; in test [5], 56.2%; in test [6] it was 41.8%. In addition, the growth in test [7] is 0.682% (active); in test [8], 51.5%.

On to `O=C1CCC(N2Cc3c(C#CCCCNC(=O)c4cc5c(o4)C(=O)c4ccccc4C5=O)cccc3C2=O)C(=O)N1` (configuration not stated), for which the growth in test [1] was 7.33% (active); in test [2] it was -94.8% (active); in test [3], -94.5% (active); in test [4], -34.7% (active); in test [5] it was -68.6% (active); in test [6], -25.5% (active). Also, the growth in test [7] is -64.1% (active); in test [8], -1.98% (active).

`CCN(C(=O)c1ccc2c3c(cccc13)C=C2)c1ccccc1`: the growth in test [1] is 96%; in test [2] it was 107%; in test [3] it was 90.9%; in test [4], 111%; in test [5], 109%; in test [6] it was 97.8%. Also, the growth was 123% in test [7] and 118% in test [8].

With `O=C(CCc1nnc2sc(-c3ccccc3)nn12)c1nc2ccccc2[nH]1`, the growth in test [1] was 80.3%; in test [2] it was 98.4%; in test [3], 94.8%; in test [4], 123%; in test [5], 87%; in test [6], 72.2%. The results for the growth in test [7] and in test [8] were 104% and 100%, respectively.

Take `Clc1cccc(Cl)c1Nc1ccc2nnc(-c3ccncc3)n2n1`: the growth in test [1] is 91.3%; in test [2], 114%; in test [3], 104%; in test [4], 102%; in test [5] it was 95.2%; in test [6] it was 98.9%. Also, the growth in test [7] was 97.1%; in test [8], 112%.

Take `CCCOC(=O)c1ccc2c(c1)[N+](=O)C(C(=O)c1ccccc1)=C(C(F)(F)F)[N+]2=O`: the growth is -83.2% (active) in test [1]; -83.9% (active) in test [2]; -89.5% (active) in test [3]; -82.5% (active) in test [4]; -69.7% (active) in test [5]; -73% (active) in test [6]. Moreover, the values for the growth in test [7] and in test [8] were -87.6% (active) and -81.6% (active), respectively.

For `Cc1c(NCC(=O)Nc2nc3ccccc3[nH]2)c(=O)n(-c2ccccc2)n1C`, the growth in test [1] is 97.8%; in test [2], 110%; in test [3] it was 103%; in test [4], 103%; in test [5], 89.4%; in test [6], 101%. For the same compound, the growth in test [7] is 114%; in test [8], 112%.

For `Cc1ccc2c(N/N=C\c3ccco3)cc(C)nc2n1`, the growth in test [1] was 37.4%; in test [2], 87.7%; in test [3], 36.6%; in test [4], 39.5%; in test [5], 71.8%; in test [6], 21.5%. For the same compound, the growth was 65.4% in test [7] and 74.8% in test [8].

Regarding `CSc1ccc(OC(C)=O)cc1C`, the growth in test [1] was 90.6%; in test [2], 98%; in test [3] it was 91.3%; in test [4] it was 105%; in test [5], 100%; in test [6] it was 101%. The growth in test [7] is 102%; in test [8], 101%.

`Cc1nn(-c2ccccc2)c2nc3nc4c(c(N)c3c(-c3ccc(Cl)cc3)c12)CCCC4`: the growth in test [1] is 108%; in test [2], 113%; in test [3] it was 97%; in test [4], 79.5%; in test [5], 97.8%; in test [6], 80.2%. Besides, the growth in test [7] was 113%; in test [8], 105%.

These data come from PubChem BioAssay (NCI).
